FBW7 activator: activators of human E3 ligase FBW7; Q969H0; AlphaScreen FBW7–phospho-cyclin E peptide binding, activator screen; normalized activity (activation), % at 26.1 µM; 650,000 tested, 0.13% active; AID 1259310; in the data active = normalized activity above about 1.9%;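 note: purified mutant Fbw7 with reduced substrate affinity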
TEAD-YAP inh: TEAD-YAP interaction inhibition; HEK-TIYL cells, TEAD-Gal4/YAP UAS-luciferase luminescence; 640,000 tested, 1.4% active; inhibition, % at 9.12 µM; AID 1259422; in the data active = inhibition above about 32%
MITF inh: human MITF inhibition, primary screen; AlphaScreen MITF homodimerization, bead proximity signal; 650,000 tested, 0.91% active; inhibition, % at 2.6 µM; O75030; in the data active = inhibition above about 50%
Target sequence (O75030 whole entry, looked up): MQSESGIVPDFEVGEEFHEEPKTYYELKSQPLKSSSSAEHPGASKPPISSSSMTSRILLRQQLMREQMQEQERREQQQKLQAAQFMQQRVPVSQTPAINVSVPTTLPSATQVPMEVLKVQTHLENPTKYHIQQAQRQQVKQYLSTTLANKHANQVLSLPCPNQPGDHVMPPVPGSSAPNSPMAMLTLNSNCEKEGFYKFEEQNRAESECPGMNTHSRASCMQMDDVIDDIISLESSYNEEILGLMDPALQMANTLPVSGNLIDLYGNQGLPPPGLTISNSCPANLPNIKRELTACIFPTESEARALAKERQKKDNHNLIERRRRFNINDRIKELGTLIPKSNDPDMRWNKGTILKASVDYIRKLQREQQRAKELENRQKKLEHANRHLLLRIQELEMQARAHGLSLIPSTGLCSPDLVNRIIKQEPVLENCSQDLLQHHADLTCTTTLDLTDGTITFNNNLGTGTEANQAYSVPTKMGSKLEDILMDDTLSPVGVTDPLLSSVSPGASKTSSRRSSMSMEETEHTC
GPR151 activ: activators of human GPR151; Q8TDV0; PathHunter beta-arrestin GPR151 cells, luminescence; activation, % at 11.2 µM; 650,000 tested, 1% active; in the data active = activation above about 4.9%
MITF confirm: human MITF inhibition, confirmation; AID 1259372; shares compounds with MITF inh; 4,700 tested, 16% active; inhibition, % at 2.6 µM; AlphaScreen MITF homodimerization, biotin/His-MITF beads;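 active = inhibition above a cutoff derived from the DMSO control wells, cut at about 28% in these data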;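 note: inhibitors lower the bead chemiluminescence by keeping MITF from dimerizing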
AS interf DR: optically interferes with AlphaScreen signal in dose response; shares compounds with MITF inh; AlphaScreen optical interference counterscreen, cell-free; IC50, µM; 480 tested, 6% active; AID 1259373; call rule not given here
AlphaScreen intf2: counter-screen: compounds optically interfering with AlphaScreen. shares compounds with MITF inh. AID 1259376. inhibition, % at 2.6 µM. LysRS AlphaScreen counterscreen, signal interference, triplicate. 4,700 tested, 7.6% active;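 active = inhibition above a cutoff derived from the DMSO control wells, cut at about 30% in these data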
Of the large screens only hits and unclear results are named; the others gave an inactive call (follow-up assays come after a bar, where shown); ! = not active in a repeat. The list is not random: actives were taken first. Their share in the collection is about 3.4%.

Cc1cc(Br)ccc1OCCCCN1CCNCC1	MITF inh 66 | MITF confirm inactive | AlphaScreen intf2 inactive
CC(C)(C)c1cc(Cl)ccc1OCCCN1CCNCC1	MITF inh 76.1 | MITF confirm inactive | AlphaScreen intf2 inactive
CS(=O)(=O)c1cc(C#N)c(N2CCNCC2)nc1-c1ccc(Cl)cc1	none
C=C1c2cccc(O)c2C(O)=C2C(=O)[C@]3(O)C(O)=C(C(N)=O)C(=O)[C@@H](N(C)C)[C@@H]3[C@@H](O)[C@H]12	MITF inh 54 | MITF confirm 41! | AS interf DR inactive | AlphaScreen intf2 inactive
O=C(c1ccc([N+](=O)[O-])cc1)N1CCN(Cc2cccc3ccccc23)CC1	MITF inh 58 | MITF confirm 29 | AS interf DR inactive | AlphaScreen intf2 inactive
O=C(COC(=O)CN1C(=O)c2ccccc2C1=O)Nc1ccc(Cl)c(C(F)(F)F)c1	none
N=C1S/C(=C\c2ccco2)C(=O)N1c1nonc1N	MITF inh 82 | MITF confirm 60 | AS interf DR inactive | AlphaScreen intf2 inactive
Cc1ccc(-c2nn3c(C)nnc3s2)cc1NC(=O)COc1ccccc1	none
O=C(COc1ccc(Br)cc1)NCc1nc(-c2ccc(Cl)cc2)no1	MITF inh 56 | MITF confirm inactive | AlphaScreen intf2 inactive
CCOc1ccc(OCCCCN2CCN(C)CC2)cc1	MITF inh 86 | MITF confirm inactive | AlphaScreen intf2 inactive
COC(=O)C1Sc2[nH]c(=O)sc2C(c2ccc(OC)cc2)C1C(=O)OC (stereo not given)	MITF inh 52 | MITF confirm inactive | AlphaScreen intf2 inactive
O=C(Nc1ccc(F)cc1)N1CCN(Cc2nc3ccccc3n2Cc2ccccc2)CC1	none
CCOc1ccc(NC(=O)Nc2ccc(C)c(F)c2)cc1	none
O=C(NCC[C@@H]1C[C@@H]2C=C[C@H]1C2)c1ccc(OC2CCN(C(=O)C3CC3)CC2)cc1	none
OC(CN1CCN(Cc2ccccc2)CC1)CN1c2ccccc2Sc2ccccc21 (stereo not given)	MITF inh 56.4 | MITF confirm inactive | AlphaScreen intf2 inactive
CN(C)CCCN(CCCN(C)C)CC(c1ccccc1)c1ccccc1	MITF inh 54.6 | MITF confirm inactive | AlphaScreen intf2 inactive
NCCNCCNCCN	MITF inh 91 | MITF confirm 70 | AlphaScreen intf2 100
CCN1CCN(CCOc2cccc(Oc3ccccc3)c2)CC1	MITF inh 73.7 | MITF confirm inactive | AlphaScreen intf2 inactive
CC(=O)Oc1cnc2ccc(C)cc2c1	none
Cc1nnc(SCC(=O)Nc2ccc(Cl)c(Cl)c2)s1	none
CC1(C)C2CC=C(COCC(O)CN3CCN(Cc4ccc5c(c4)OCO5)CC3)C1C2 (stereo not given)	MITF inh 70 | MITF confirm inactive | AlphaScreen intf2 inactive
O=C(CSCc1ccccc1)N1CCC(Cn2cnc3ccccc32)CC1	MITF inh 67 | MITF confirm inactive | AlphaScreen intf2 inactive
CN(C)CCNC(=O)CC12CC3CC(C1)CC(c1ccccc1)(C3)C2	none
CCOC(=O)c1ccc(NC(=O)CSc2ccc(F)cc2)cc1	MITF inh 54 | MITF confirm inactive | AlphaScreen intf2 inactive
COc1cccc(CC2(CCC(=O)NCCCc3ccccc3)CCC(=O)N2)c1 (stereo not given)	none
CCC1CCCCN1S(=O)(=O)c1ccc(F)c(C(=O)Nc2cccc(Cl)c2C)c1 (stereo not given)	none
CCOC(=O)c1ccc(S(=O)(=O)NCCN2CCOCC2)cc1	MITF inh 54 | MITF confirm inactive | AlphaScreen intf2 inactive
CN1CCN(CC(=O)Nc2sc3c(c2C(N)=O)CCCC3)CC1	MITF inh 72.1 | MITF confirm inactive | AlphaScreen intf2 inactive
CC(NC(=O)CN1CCN(c2cccc(Cl)c2)CC1)c1ccccc1 (stereo not given)	none
CC(C)CNC(=O)CSc1nc(-c2ccccc2)cs1	none
Cc1[nH]c2ccccc2c1/C=N/NC(=O)c1cc(-c2cccn2C)n[nH]1	none
COc1ccc(CN2CCN(Cc3ccccc3F)CC2)cc1OCc1ccccc1	MITF inh 80 | MITF confirm inactive | AlphaScreen intf2 inactive
CC(C(O)c1ccccc1)N(C)S(=O)(=O)c1ccc([N+](=O)[O-])cc1 (stereo not given)	none
COc1ccccc1COCC(O)CNCCc1ccc(C(F)(F)F)cc1 (stereo not given)	none
CC(=O)Oc1cccc(C(=O)Nc2cc(C(=O)O)ccc2C)c1	MITF inh 102.3 | MITF confirm inactive | AlphaScreen intf2 inactive
COc1ccc(NC(=O)[C@H]2C=CCN2S(C)(=O)=O)cc1	none
COc1ccc(C2C3=C(CC(C)(C)CC3=O)OC23C(=O)CC(C)(C)CC3=O)cc1 (stereo not given)	none
C=CCn1c(SCC2OCCO2)nc2cc(C(=O)NCc3ccco3)ccc2c1=O	MITF inh 67.0 | MITF confirm inactive | AlphaScreen intf2 inactive
OCCC1CCCCN1c1ccnc2c(-c3ccc(CO)cc3)cnn12 (stereo not given)	none
Cc1ccc(OCCCCN2CCNCC2)c(Br)c1	MITF inh 56 | MITF confirm inactive | AlphaScreen intf2 inactive
CC(=O)c1cn(CC(=O)Nc2ccccc2)c2ccccc12	none
CCCN1CCC(N2CCN(S(=O)(=O)c3ccc(F)cc3)CC2)CC1	MITF inh 54 | MITF confirm inactive | AlphaScreen intf2 inactive
O=C(CNCCN1CCOCC1)Nc1ccc(N2CCCCC2)cc1	MITF inh 93.0 | MITF confirm inactive | AlphaScreen intf2 inactive
O=C(COc1ccc(S(=O)(=O)N2CCCC2)cc1[N+](=O)[O-])NC1CC1	none
Oc1ccc(Nc2nc(-c3ccc(Cl)cc3)cs2)cc1	none (no result: FBW7 activator, TEAD-YAP inh)
Clc1ccc(Nc2ncnc3sc4c(c23)CCCC4)cc1	none
COCCNCCOCCOc1ccc(C)cc1[N+](=O)[O-]	MITF inh 58 | MITF confirm inactive | AlphaScreen intf2 inactive
COc1ccc(C(=O)N2CCN(Cc3cccnc3)CC2)cc1OC	MITF inh 78 | MITF confirm inactive | AlphaScreen intf2 inactive
CCOC(=O)C1=C(C)N=c2s/c(=C\c3ccc(OCc4ccccc4Cl)c(OCC)c3)c(=O)n2C1c1ccccc1 (stereo not given)	none
Cc1cc(C)c(OCCOCCNCCN)c(C)c1	MITF inh 70.5 | MITF confirm inactive | AlphaScreen intf2 inactive
O=C(CCCn1c(SCc2nc3ccccc3[nH]2)nc2ccsc2c1=O)NCCc1ccccc1	none
NC(=O)c1cccc(-c2ccnc(Nc3ccc(N4CCOCC4)cc3)n2)c1	none
CC(C)C(=O)NCc1nc(-c2cccnc2)n[nH]1	none
C/C(=N\NC(=O)c1ccc(CN2c3cccc4cccc(c34)S2(=O)=O)cc1)c1ccco1	none
COc1ccccc1/C=N/NC(=O)c1ccccc1Cl	none
CCc1ccc(NC(=O)C2CC=CCC2C(=O)O)cc1 (stereo not given)	MITF inh 83 | MITF confirm inactive | AlphaScreen intf2 inactive
O=C(NC1CCCCC1)N1CCN2C(=O)[C@H]3CCCN3C(=O)[C@H]2C1	MITF inh 78.8 | MITF confirm 73.2 | AS interf DR inactive | AlphaScreen intf2 inactive
Cc1cccc(N2CCN(C(=O)/C=C\C(=O)O)CC2)c1C	MITF inh 69.0 | MITF confirm 53.5 | AS interf DR inactive | AlphaScreen intf2 inactive
CC1CCN(S(=O)(=O)c2cc(C(=O)O)ccc2Br)CC1	none
C=CC1=C(C(=O)O)N2C(=O)[C@@H](NC(=O)/C(=N\O)c3csc(N)n3)[C@H]2SC1 (stereo in doubt)	MITF inh 59 | MITF confirm 59 | AlphaScreen intf2 46
Cc1onc(-c2c(Cl)cccc2Cl)c1C(=O)Nc1cccc(Br)c1	none

High-throughput results from PubChem BioAssay.
